Experimental data published in PubChem BioAssay AID1159580 (chemical genetic matrix, 2015).
Hit rate of the full screen: of about 5,500 compounds, about 2,000 (36%) were called active. Roughly 18% stayed inconclusive and do not appear here. Rule as the data show it: active = normalized growth mostly below about 0.91 (no sharp cut-off); inconclusive = no clear call, values can overlap the other calls; inactive = mostly above about 0.92. The list shows a part of the results.

Experiment: chemical genetic growth profiling, strain panel (AID 1159580);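 also: tested at 20 µM; growth read once vehicle control cultures reached saturation at 30 °C; 1 = growth at the plate median or of vehicle wells; lower values mean less growth of the strain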
Settings: growth OD
[1] = S. cerevisiae deletion strains, locus YAL013W, strain DEP1, active compounds read low
[2] = S. cerevisiae deletion strains, locus YBR229C, strain ROT2, active compounds read low
[3] = S. cerevisiae deletion strains, locus YDL101C, strain DUN1, active compounds read low
[4] = S. cerevisiae deletion strains, locus YDR150W, strain NUM1, active compounds read low
[5] = S. cerevisiae deletion strains, locus YEL061C, strain CIN8, active compounds read low
[6] = S. cerevisiae deletion strains, locus YGR078C, strain PAC10, active compounds read low
[7] = S. cerevisiae deletion strains, locus YGR229C, strain SMI1, active compounds read low
[8] = S. cerevisiae deletion strains, locus YHR030C, strain SLT2, active compounds read low
[9] = S. cerevisiae deletion strains, locus YJR043C, strain POL32, active compounds read low
[10] = S. cerevisiae deletion strains, locus YJR075W, strain HOC1, active compounds read low
[11] = S. cerevisiae deletion strains, locus YKL190W, strain CNB1, active compounds read low
[12] = S. cerevisiae deletion strains, locus YLR039C, strain RIC1, active compounds read low
[13] = S. cerevisiae deletion strains, locus YLR262C, strain YPT6, active compounds read low
[14] = S. cerevisiae deletion strains, locus YMR263W, strain SAP30, active compounds read low
[15] = S. cerevisiae deletion strains, locus YNL153C, strain GIM3, active compounds read low
[16] = S. cerevisiae deletion strains, locus YNL322C, strain KRE1, active compounds read low
[17] = S. cerevisiae deletion strains, locus YOL006C, strain TOP1, active compounds read low
[18] = S. cerevisiae deletion strains, locus YPL055C, strain LGE1, active compounds read low
[19] = S. cerevisiae deletion strains, locus YPL241C, strain CIN2, active compounds read low

Measured: normalized growth

O=C(O)c1coc2ccccc2c1=O
inactive: [1] 1 | [2] 0.99 | [3] 0.973 | [4] 0.908 | [5] 1.02 | [6] 0.995 | [7] 0.999 | [8] 0.867 | S. cerevisiae deletion strains, locus YHR087W, strain rtc3, active compounds read low 0.96 | S. cerevisiae deletion strains, locus YJL187C, strain SWE1, active compounds read low 0.992 | [9] 1 | [10] 0.897 | [11] 1.01 | S. cerevisiae deletion strains, locus YLR058C, strain SHM2 (second series), active compounds read low 0.995 | S. cerevisiae deletion strains, locus YLR085C, strain ARP6, active compounds read low 0.853 | S. cerevisiae deletion strains, locus YML094W, strain GIM5, active compounds read low 0.96 | S. cerevisiae deletion strains, locus YMR219W, strain ESC1, active compounds read low 0.964 | [14] 0.978 | [15] 0.982 | S. cerevisiae deletion strains, locus YNL298W, strain CLA4 (second series), active compounds read low 1 | [16] 0.994 | S. cerevisiae deletion strains, locus YNR030W, strain Alg12, active compounds read low 0.888 | [17] 0.852 | [18] 0.906 | S. cerevisiae deletion strains, locus YPR135W, strain CTF4, active compounds read low 0.892
active: S. cerevisiae deletion strains, locus YCL061C, strain MRC1, active compounds read low 0.906 | [12] 0.665 | [13] 0.764 | [19] 0.833

Cc1coc2ccccc2c1=O
inactive: [1] 0.999 | S. cerevisiae deletion strains, locus YBR021W, strain FUR4, active compounds read low 0.998 | [2] 1.01 | S. cerevisiae deletion strains, locus YCL029C, strain bik1, active compounds read low 1.02 | S. cerevisiae deletion strains, locus YDL035C, strain GPR1, active compounds read low 1 | S. cerevisiae deletion strains, locus YDL074C, strain BRE1, active compounds read low 1 | [3] 1.01 | S. cerevisiae deletion strains, locus YDL134C, strain PPH21, active compounds read low 1 | S. cerevisiae deletion strains, locus YDL185W, strain tfp1, active compounds read low 1.01 | S. cerevisiae deletion strains, locus YDL192W, strain arf1, active compounds read low 1.03 | S. cerevisiae deletion strains, locus YDR101C, strain arx1, active compounds read low 1.01 | [4] 1 | S. cerevisiae deletion strains, locus YDR162C, strain NBP2, active compounds read low 1.01 | S. cerevisiae deletion strains, locus YDR318W, strain mcm21, active compounds read low 1.02 | S. cerevisiae deletion strains, locus YDR388W, active compounds read low 1.02 | S. cerevisiae deletion strains, locus YDR502C, strain sam2, active compounds read low 1.02 | [5] 1 | S. cerevisiae deletion strains, locus YER110C, active compounds read low 1.03 | S. cerevisiae deletion strains, locus YER155C, strain BEM2, active compounds read low 1.01 | S. cerevisiae deletion strains, locus YER167W, strain BCK2, active compounds read low 1.01 | S. cerevisiae deletion strains, locus YGL078C, strain dbp3, active compounds read low 1.02 | S. cerevisiae deletion strains, locus YGL086W, strain mad1, active compounds read low 1.02 | S. cerevisiae deletion strains, locus YGL248W, strain PDE1, active compounds read low 1 | [6] 1.01 | S. cerevisiae deletion strains, locus YGR135W, strain pre9, active compounds read low 1.01 | [7] 0.991 | S. cerevisiae deletion strains, locus YGR252W, strain gcn5, active compounds read low 1.03 | [8] 0.997 | S. cerevisiae deletion strains, locus YHR079C, strain IRE1 (second series), active compounds read low 1.02 | S. cerevisiae deletion strains, locus YHR094C, strain hxt1, active compounds read low 1.02 | S. cerevisiae deletion strains, locus YHR129C, strain ARP1, active compounds read low 1 | S. cerevisiae deletion strains, locus YHR200W, strain rpn10, active compounds read low 1.03 | S. cerevisiae deletion strains, locus YIL066C, strain RNR3, active compounds read low 1.01 | S. cerevisiae deletion strains, locus YIL073C, strain SPO22, active compounds read low 1.09 | S. cerevisiae deletion strains, locus YIL125W, strain kgd1, active compounds read low 1.03 | S. cerevisiae deletion strains, locus YIR030C, strain dcg1, active compounds read low 1.03 | S. cerevisiae deletion strains, locus YJL095W, strain BCK1, active compounds read low 0.988 | S. cerevisiae deletion strains, locus YJL134W, strain LCB3, active compounds read low 0.999 | S. cerevisiae deletion strains, locus YJL168C, strain set2, active compounds read low 1.03 | S. cerevisiae deletion strains, locus YJL187C, strain SWE1 (second series), active compounds read low 1 | [9] 0.992 | [10] 1 | S. cerevisiae deletion strains, locus YKL009W, strain mrt4, active compounds read low 1.02 | S. cerevisiae deletion strains, locus YKL068W, active compounds read low 1.01 | S. cerevisiae deletion strains, locus YKL085W, strain MDH1 (second series), active compounds read low 1.01 | S. cerevisiae deletion strains, locus YKL085W, strain MDH1, active compounds read low 1.01 | [11] 1 | S. cerevisiae deletion strains, locus YKR001C, strain vps1, active compounds read low 1.02 | [12] 1.01 | S. cerevisiae deletion strains, locus YLR058C, strain SHM2, active compounds read low 1 | S. cerevisiae deletion strains, locus YLR102C, strain apc9, active compounds read low 1.04 | [13] 1.01 | S. cerevisiae deletion strains, locus YLR268W, strain sec22, active compounds read low 1.01 | S. cerevisiae deletion strains, locus YLR330W, strain CHS5, active compounds read low 1.01 | S. cerevisiae deletion strains, locus YLR342W, strain FKS1 (second series), active compounds read low 1.01 | S. cerevisiae deletion strains, locus YLR371W, strain rom2, active compounds read low 1.03 | S. cerevisiae deletion strains, locus YLR418C, strain cdc73, active compounds read low 1.01 | S. cerevisiae deletion strains, locus YML016C, strain PPZ1, active compounds read low 1 | S. cerevisiae deletion strains, locus YML032C, strain rad52, active compounds read low 1.05 | S. cerevisiae deletion strains, locus YML124C, strain tub3, active compounds read low 1.02 | S. cerevisiae deletion strains, locus YMR078C, strain ctf18, active compounds read low 1.03 | S. cerevisiae deletion strains, locus YMR223W, strain ubp8, active compounds read low 1.02 | [14] 0.998 | S. cerevisiae deletion strains, locus YMR307W, strain GAS1, active compounds read low 1 | S. cerevisiae deletion strains, locus YNL067W, strain RPL9B, active compounds read low 0.992 | S. cerevisiae deletion strains, locus YNL128W, strain TEP1, active compounds read low 1.01 | [15] 0.985 | S. cerevisiae deletion strains, locus YNL233W, strain BNI4, active compounds read low 0.995 | S. cerevisiae deletion strains, locus YNL250W, strain rad50, active compounds read low 1.03 | S. cerevisiae deletion strains, locus YNL271C, strain bni1, active compounds read low 1.03 | S. cerevisiae deletion strains, locus YNL298W, strain CLA4, active compounds read low 1.02 | S. cerevisiae deletion strains, locus YNL307C, strain MCK1, active compounds read low 1.03 | [16] 1 | S. cerevisiae deletion strains, locus YNR052C, strain pop2, active compounds read low 1.04 | [17] 0.974 | S. cerevisiae deletion strains, locus YOL012C, strain htz1 0.801 | S. cerevisiae deletion strains, locus YOL147C, strain pex11, active compounds read low 1.02 | S. cerevisiae deletion strains, locus YOR061W, strain CKA2, active compounds read low 1 | S. cerevisiae deletion strains, locus YOR069W, strain VPS5, active compounds read low 0.998 | S. cerevisiae deletion strains, locus YOR136W, strain idh2, active compounds read low 1.02 | S. cerevisiae deletion strains, locus YOR144C, strain elg1, active compounds read low 1.01 | S. cerevisiae deletion strains, locus YOR184W, strain ser1, active compounds read low 1.04 | S. cerevisiae deletion strains, locus YOR316C, strain cot1, active compounds read low 1.02 | [18] 1.01 | [19] 1 | S. cerevisiae deletion strains, locus YPR119W, strain clb2, active compounds read low 1.03 | S. cerevisiae deletion strains, locus YPR141C, strain kar3, active compounds read low 1.03 | S. cerevisiae deletion strains, locus YPR163C, strain tif3, active compounds read low 1.03 | S. cerevisiae deletion strains, locus YPR167C, strain met16, active compounds read low 1.03 | S. cerevisiae deletion strains, strain wtn01, active compounds read low 1.03 | S. cerevisiae strains, strain wild type, active compounds read low 1
